Source: PubChem
Cardio protect: myocardial damage modulation in H9c2 cells | H9c2 cardiomyocytes, H2O2 injury protection, ATPLite, 2 h | protection from H2O2 cell death, % at 20 µM | 0.63% of 360,000 active | AID 588492;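 active = compounds giving at least 50% protection of heart cells from peroxide-induced death in the single-dose screen, raw or plate-pattern-corrected value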;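 note: 0% = DMSO wells with peroxide and 100% = DMSO wells without peroxide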
ABCB6 inh 2: blocks the human ABCB6 transporter; fluorescence ratio to DMSO, % at 10 µM; AID 602162; Q9NP58; K562-ABCB6 porphyrin accumulation, flow cytometry, 1 h; hits give low values; 0.19% of 360,000 active;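 active = fluorescence ratio to DMSO below 75%, the collection mean minus 3 SD; inconclusive = too few cells collected in the well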;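 note: signal is porphyrin accumulated inside mitochondria; 100% equals median channel fluorescence of DMSO control wells; lower ratio means ABCB6 inhibition with less porphyrin fluorescence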
Target sequence (Q9NP58 whole entry, looked up): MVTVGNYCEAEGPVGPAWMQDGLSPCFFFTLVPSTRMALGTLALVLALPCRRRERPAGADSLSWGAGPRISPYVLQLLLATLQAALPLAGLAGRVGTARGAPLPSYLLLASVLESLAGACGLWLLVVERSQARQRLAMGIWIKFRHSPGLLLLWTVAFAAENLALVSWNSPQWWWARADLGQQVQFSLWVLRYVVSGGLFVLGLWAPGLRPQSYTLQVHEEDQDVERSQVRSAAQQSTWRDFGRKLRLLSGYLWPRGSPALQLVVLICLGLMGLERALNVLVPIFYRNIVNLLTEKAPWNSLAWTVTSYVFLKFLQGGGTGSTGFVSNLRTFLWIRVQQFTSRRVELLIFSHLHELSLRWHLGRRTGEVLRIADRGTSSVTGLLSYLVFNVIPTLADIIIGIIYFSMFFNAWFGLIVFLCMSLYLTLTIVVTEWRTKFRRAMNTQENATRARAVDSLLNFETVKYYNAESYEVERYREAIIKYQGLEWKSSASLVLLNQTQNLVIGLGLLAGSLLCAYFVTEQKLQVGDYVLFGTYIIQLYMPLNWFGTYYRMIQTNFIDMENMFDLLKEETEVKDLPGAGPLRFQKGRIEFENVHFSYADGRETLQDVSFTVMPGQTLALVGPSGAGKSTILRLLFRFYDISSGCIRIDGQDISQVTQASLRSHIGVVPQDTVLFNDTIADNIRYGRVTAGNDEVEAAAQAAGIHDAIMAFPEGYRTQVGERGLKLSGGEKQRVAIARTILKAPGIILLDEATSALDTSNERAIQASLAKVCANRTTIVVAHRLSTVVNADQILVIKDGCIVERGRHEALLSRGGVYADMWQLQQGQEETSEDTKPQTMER
MIN6 prolif-1: MIN6 beta-cell proliferation induction | 0.29% of 330,000 active | MIN6 cells proliferation, ATPlite luminescence, 48 h; cells starved in 0.2% serum; 100% = growth in 10% serum | AID 2380 | proliferation, % at 10 µM;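 active = compounds whose signal lies at least 3.5 SD above the mean of all wells on their plate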;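 note: 0% = DMSO-treated cells in low-serum medium and 100% = 10% serum control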
Myeloid diff 2: compounds promoting myeloid differentiation; calls only at 10 µM; 1% of 360,000 active; ER-HoxA9 myeloid progenitors, lysozyme-GFP differentiation, flow cytometry;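 active = normalized GFP-positive differentiation at or above the plate's own cutoff, the solvent-only control mean plus 3 SD; inconclusive = no clear call, values can overlap the other calls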;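 note: cells exposed to compound for four days before flow analysis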
iPSC survival up: increases survival of single human iPS cells. hiPSC single-cell survival, ATPlite luminescence; 100% = ROCK inhibitor wells, 0% = DMSO. survival enhancement, % at 20 µM. 0.044% of 360,000 active. AID 602274; in the data active = survival enhancement above about 18%;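 note: cells exposed to compounds for 16 hours before the ATP read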
MIN6 prolif-2: confirmation of inducers of beta-cell replication in MIN6 cells; MIN6 beta-cell proliferation, ATPlite luminescence, 48 h; cells kept in 0.2% serum; scaled between 0.2% and 10% serum; AID 463095; proliferation increase, % at 50 µM; shares compounds with MIN6 prolif-1; 920 tested, under 10 active;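 active = proliferation increase above 40% at any of the four tested concentrations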
* hit, by the source's call; i = inactive; ? = inconclusive; / = no result shown; + = active, no number. Only some compounds are listed: those with a hit (about 2.2% of all), similar ones and a draw of the others.

SMILES | Cardio protect | ABCB6 inh 2 | MIN6 prolif-1 | Myeloid diff 2 | iPSC survival up | MIN6 prolif-2
O=C1CC(c2ccccc2)CC(O)=C1C=NCc1ccccc1 (configuration not stated) | 0 | 103 | -1 | i | -2 | /
CCCC(=O)N(CCN(C(=O)CCC)c1ccccc1)c1ccccc1 | 4 | 99 | 8.8* | i | -1 | -3
CCCN1Cc2cccc(C(=O)Nc3ccc(CC)cc3)c2C1=O | -3 | 93 | 7.1* | i | 3 | 0
CCOC(=O)C1(CC)NC(c2cccc(F)c2)C2C(=O)N(CC)C(=O)C21 (configuration not stated) | 2 | 99 | 7.2* | i | 0 | 4
CCCc1cc(=O)[nH]c2nnc(SCC(=O)Nc3nccs3)n12 | 1 | 99 | -1 | i | 0 | /
CCC(C)NC(=O)CCSc1ccc(C)cc1 (configuration not stated) | 0 | 95 | 0.0* | i | 2 | 1
CC(=O)N1CCN(CCS(=O)(=O)c2cc(Cl)ccc2Cl)CC1 | -4 | 102 | -6 | i | -4 | /
CCn1cc(CNC(=O)c2cccc([N+](=O)[O-])c2)cn1 | -2 | 107 | -3 | i | 4 | /
COc1ccc(O)c(/C=N/N2CCOCC2)c1 | -6 | 97 | -4 | i | 2 | /
Cc1cccc(CS(=O)(=O)c2ncc(Cl)c(C(=O)NCc3ccc4c(c3)OCO4)n2)c1 | -12 | 97 | -7 | i | 0 | /
CCOC(=O)c1nn(-c2ccccc2)c(=O)cc1SC(C)C | -1 | 98 | -2 | i | 0 | /
O=C(Nc1ccccc1N1CCCCC1)c1ccc([N+](=O)[O-])o1 | -7 | 98 | -5 | i | 0 | /
COc1ccc(-c2nnc(SCC(=O)N3CCOCC3)o2)cc1OC | -6 | 101 | 8.5* | i | -1 | 2
CCCCS(=O)(=O)N1CCCC(C(=O)Oc2ccccc2)C1 (configuration not stated) | 5 | 101 | -2 | i | 0 | /
Cc1ccc(S(=O)(=O)N2CCOC23CCN(C(=O)c2ccccc2Br)CC3)cc1 | -6 | 98 | 13* | i | 0 | -6
COc1ccc(CCC(=O)OCC(=O)NCc2ccc(OC)c(OC)c2)cc1OC | 5 | 95 | 9.2* | i | -2 | 2
CN(C)S(=O)(=O)c1cccc(NC(=O)COc2cccc(C#N)c2)c1 | 5 | 96 | / | i | -2 | /
O=C(c1cnsn1)N1CCC(CO)(Cc2cccc(F)c2)CC1 | 1 | 99 | 8.2* | i | 0 | -1
COc1ccc(OC)c(/C=C2\S/C(=N/NC(=O)c3ccc4ccccc4c3)NC2=O)c1 | 58* | 97 | / | i | 0 | /
Cc1cc(C)cc(OC(C)C(=O)Nc2ccc3c(c2)n(C)c(=O)n3C)c1 (configuration not stated) | 3 | 98 | -4 | i | 0 | /
Cc1cc(C)c2c(N)c3ccccc3nc2n1 | 3 | 107 | 7.5* | i | 8 | -6
COc1ccc(-c2cnnn2-c2ccc(N)cc2)cc1OC | -2 | 100 | 7.6* | i | 2 | 5
CSc1nnc(NC(=O)c2nc(S(=O)(=O)Cc3ccccc3)ncc2Cl)s1 | -11 | 104 | -8 | i | 2 | /
CC1CCN(c2ccc3nnc(CCC(=O)Nc4ccc(F)cc4)n3n2)CC1 | 4 | 100 | 3 | i | 0 | /
Cc1ccc(C2C(C#N)=C(N)SC(N)=C2C#N)cc1 | -7 | 111 | / | i | 0 | /
SMILES | Cardio protect | ABCB6 inh 2 | MIN6 prolif-1 | Myeloid diff 2 | iPSC survival up | MIN6 prolif-2
COc1cc(CNC2CCCc3ccccc32)cc(OC)c1OC (configuration not stated) | -4 | 103 | -1 | i | -1 | /
c1cc(-c2nnc3sc(C4CCCCC4)nn23)ccn1 | 1 | 98 | 9.0* | i | 9 | 3
CNc1nc(NCc2ccc(N(C)C)cc2)c2sccc2n1 | -8 | 97 | / | i | -1 | /
CCN1C(=O)/C(=C2/SC(C)=C(C)N2CC)SC1=S | 11 | 97 | 7.5* | i | -2 | 1
CCOc1ccc(Nc2nc(C)cc(C)c2C#N)cc1 | 3 | 93 | 6.3* | i | -1 | 2
Cc1ncoc1C(=O)Nc1ncc([N+](=O)[O-])s1 | -2 | 97 | -3 | i | -1 | /
COc1ccc(C(=O)NC(C)c2ccccc2)cc1Br (configuration not stated) | 4 | 126 | -2 | + | 0 | /
CCC(C)(C)n1nnnc1CN(Cc1cc2cc(OC)c(OC)cc2[nH]c1=O)C1CCCC1 | 16 | 109 | 7.2* | i | 11 | 2
COc1ccc(N2C(=NC(=O)C3CC3)SC3CS(=O)(=O)CC32)cc1Cl (configuration not stated) | 4 | 101 | 11* | i | 0 | 0
COc1c(OC)c2[nH]c(=O)cc3c4ccccc4n(c1=O)c23 | 1 | 94 | -3 | i | 4 | /
C=CC(=O)Nc1ccc(Nc2nc(NC3CCC(N(C)C)CC3)nc3c2ncn3C(C)C)cc1 (configuration not stated) | 1 | 103 | -6 | i | -4 | /
O=C(NCC(=O)N(Cc1ccco1)C(C(=O)NC1CCCCC1)c1ccncc1)c1cccs1 (configuration not stated) | -1 | 94 | 0 | i | 0 | /
Cc1cc(N2CCN(S(=O)(=O)c3ccc4c(c3)OCCO4)CC2)n2ncnc2n1 | -4 | 93 | -1 | i | -1 | /
Cc1sc2nc(COC(=O)c3cccc(OC(F)F)c3)[nH]c(=O)c2c1C | 5 | 96 | 0 | i | 0 | /
O=C(CN(Cc1ccccc1)C(=O)CNS(=O)(=O)c1ccc(Cl)cc1)NCC1CCCO1 (configuration not stated) | -6 | 93 | 0.0* | i | 0 | 2
Cc1cc(=O)n(Cc2ccccc2)c2ccccc12 | 4 | 97 | 9.2* | i | 0 | 3
COc1cc(-c2ccc3c(=O)c4ccccc4sc3c2)cc(OC)c1OC | -6 | 100 | -4 | i | 0 | /
FC(F)(F)c1nc2nncn2c2c1CCCCC2 | -4 | 101 | 7.4* | i | 6 | -3
CCOC(=O)Cc1nnc(NC(=O)c2ccco2)s1 | 5 | 98 | -1 | i | 1 | /
O=C(NCc1ccc(F)cc1)C(c1ccco1)N(C(=O)c1csnn1)c1ccccc1 (configuration not stated) | 1 | 93 | 11* | / | 6 | -4
N#CCc1ccc(Oc2ncccn2)cc1 | 3 | 95 | 8.4* | i | 0 | 0
